# Data reported in the supplement of paper PMC6555819.
# Columns and labels:
# Assay in all cases: PBM binding z-score (relative to random genomic background probes); higher = stronger binding; sequences stand for … in GC…GCGATTGACAGCGTAGAATGAAGG
# [1] = tested on: PPARg:RXRa DBDmut IVT, anti-RXR (DBD mutation: RXRa K156A/R161A, NR concentration 270 nM, RXRa partner concentration 90 nM)
# Procedure, shortened: (§1)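 Random background probes are the reference for binding z-scores. These scores derive from regression-normalized fluorescence on custom Agilent 4×180K protein-binding microarrays incubated 1 h with ligand-free nuclear receptor dimers. Binding was detected with antibodies against each partner (one per run).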
# [2] = tested on: PPARg:RXRa IVT, anti-PPARg (NR concentration 270 nM, RXRa partner concentration 90 nM)
# Procedure, shortened: as §1
# [3] = tested on: PPARg DBDmut:RXRa IVT, anti-PPARg (DBD mutation: PPARg1 K132A/R137A, NR concentration 270 nM, RXRa partner concentration 90 nM)
# Procedure, shortened: as §1
# [4] = tested on: PPARg DBDmut IVT, anti-PPARg (DBD mutation: PPARg1 K132A/R137A, NR concentration 270 nM)
# Procedure, shortened: as §1
# [5] = tested on: PPARg homodimer (NR concentration 180 nM)
# Procedure, shortened: as §1
# [6] = tested on: PXR:RXRa (NR concentration 270 nM, RXRa partner concentration 90 nM)
# Procedure, shortened: as §1
# [7] = tested on: PXR homodimer (NR concentration 270 nM)
# Procedure, shortened: as §1
# [8] = tested on: RARa:RXR (NR concentration 270 nM, RXRa partner concentration 90 nM)
# Procedure, shortened: as §1
# [9] = tested on: RARa homodimer (NR concentration 270 nM)
# Procedure, shortened: as §1
# [10] = tested on: RARb:RXRa (NR concentration 270 nM, RXRa partner concentration 90 nM)
# Procedure, shortened: as §1
Sequence,PBM binding z-score [1],PBM binding z-score [2],PBM binding z-score [3],PBM binding z-score [4],PBM binding z-score [5],PBM binding z-score [6],PBM binding z-score [7],PBM binding z-score [8],PBM binding z-score [9],PBM binding z-score [10]
AGAATGAGGTAACCAAAGATCAGGGAAACGCTTG,3.05,2.17,1.22,1.42,-0.124,0.0437,-0.0264,0.577,0.155,0.403
TCATATAGGTAAAGGCGAAAGTCGAACGATATGA,3.49,2.3,1.22,0.996,0.221,-0.107,0.0413,0.124,0.504,0.399
CGACCTAGGTCAAGGACAGTGAATCTCCGCACGC,4.04,3.83,0.362,-0.346,2.36,1.6,-0.248,2.45,0.805,4.13
CAAACTAGGTCACAGCGGTCAAAGTCCGTGCGTA,8.22,8.97,2.1,1.7,2.78,3.32,1.36,3.58,1.2,4.58
CGTCCAAGGTCAATGGTAGGTCAGTGAAAGCATT,3.32,3.95,-0.0725,-0.844,5.44,4.84,1.79,5.88,1.16,5.37
CAAACTAGGTCAAGAGGTCAGAGTCCGCTTCCCG,8.57,8.53,2.77,1.17,6.51,5.04,0.812,6.67,3.26,5.15
CTCGAAAGGCCGGTTGAGGTGAGTATACGGATAA,-0.491,-0.359,-0.611,-0.528,-1.35,-0.133,-0.38,1.91,-1.14,0.703
ATACCAAGGTGATTGTGAGGTCGTTGATACTAAC,0.693,1.27,0.771,0.654,1.27,3.13,2.05,2.22,0.72,1.41
TTTGCTAGGTCAACGATGGTCAGCTAATCTGCTA,4.45,5.11,0.599,0.434,0.874,1.46,-0.501,2.15,-0.298,4.13
TAGCCTAGGTCATTGAGCCAGTATAGTACGCATC,1.41,2.41,0.454,0.0795,0.0834,1.53,-0.111,2.18,-0.419,3.6
CTCGAAAGGTCGTGCTCAGGTGAGTCTACCAAAC,1.08,1.81,-0.131,-0.101,1.24,3.07,0.183,3.94,-0.14,3.86
GCAGCCAGGTGAAACGCAGGTAACTCAGGGTGGC,1.32,1,-1.26,-1.53,-1.44,-0.698,-1.29,0.121,-2.03,0.362
TCATATCGGTAAATGCTAGGTGAAAGTCCGATCT,1.8,1.17,0.763,0.728,0.249,0.387,-0.111,0.463,-0.336,0.381
ATATGTAGGTTACATCCGGGTCACTCAGGCTATG,7.65,7.47,3.76,3.51,2.34,3.29,1.26,3.74,0.95,2.41
AGAATGAGGTTATACGTAGATCAGCGAAGAAAGT,3.8,2.33,0.885,1.06,1.02,0.953,0.44,1.55,-0.289,1.23
CTCGAAAGGTCGTGCCCAGGTGAGTATACCAAAC,0.771,1.91,0.249,0.285,2.38,3.17,0.0798,4.63,0.0863,3.91
CAAACTAGGTCATGAAAGGTCAAAGTCGAATGAC,8.27,8.84,5.43,7.62,9.18,7.23,2.71,7.33,4.32,5.36
GCTGCTAGGTCAGGTAGGTCAGCTAACGGGTACG,3.3,3.37,-0.274,-0.592,1.34,1.65,-0.0271,1.95,-0.315,3.87
ATATGTAGGTTAAGGGTCGTTCAGGTTGGTTCGC,7.55,7.66,3.39,1.59,2.62,3.64,2.22,3.78,2.01,2.33

Sequence,PBM binding z-score [1],PBM binding z-score [2],PBM binding z-score [3],PBM binding z-score [4],PBM binding z-score [5],PBM binding z-score [6],PBM binding z-score [7],PBM binding z-score [8],PBM binding z-score [9],PBM binding z-score [10]
TGTATTAGTTGAAGGGCAACCGACGAGTCCGTTT,0.404,0.87,0.403,1.05,1.27,0.63,0.962,0.3,0.995,1.5
CCGGCTGGGGCATAAGGTTACCATAAGCCAGCCC,-0.781,0.196,-2.71,-2.08,1.02,0.131,-0.484,1.23,-0.82,1.62
CGAACTAGCTCAGAACAGGACAGTGAAGGATGAT,-0.0249,-0.714,-0.195,0.0741,-0.71,-0.669,0.0442,-0.393,0.354,-0.236
CCTTACGGGTCAAGGTTATAACACGGGTGGTACG,2.12,3.6,0.305,-0.192,2.04,3.52,0.548,4.5,0.85,4.24
TCTCGGACGACACGAAGGTCAGAGCTTTCCAGAG,1.39,0.576,-1.3,-0.777,1.07,1.61,-0.245,1.95,0.13,2.8
ACAGACACGTGAGTGAAGGTAACTCAGCTGGACG,-0.453,-0.172,-0.0263,0.112,-0.539,-0.408,-0.777,-0.0459,-0.522,-0.255
CGAACTAGGTCACAACAGGACAGTGAAGGATGAT,8.41,8.69,2.32,1.05,1.54,1.85,0.241,1.87,0.573,3.79
GGTACAGGGTCAAGGCCAGAGTACGCGTATTGAT,1.42,3.96,0.368,0.441,2.35,3.98,0.674,4.77,0.889,4.63
GTACCAAGGTGAATAGGTCTTTGATGAGTAGGCG,2.18,2.5,0.818,0.145,0.986,0.0831,0.119,0.721,0.436,1.36
CGTCCAAGGCCATAGGAGGTCAGTGAAGACAGAT,0.496,1.69,-0.275,-0.658,0.925,3.03,1.16,2,-0.0451,2.9
ATACCAAGGTGATCGTGAGGTCGTTGATACTAAC,0.604,1.28,0.214,0.382,1.03,2.86,1.53,1.82,0.745,1.42
CCTGCTACGTCATGGTCAGCTAATCTACAGTATG,0.0597,-0.592,0.222,-0.835,-0.235,-0.16,-0.428,-0.116,-0.328,0.259
CACACTAGGTCACGAAAGGTCAAAGTCGAATGAC,7.74,8.37,3.1,1.95,5.51,7.26,2.87,7.78,2.46,5.97
TCTAGTTGGTCACGGAGGTCACACAGGACGGGTA,2.41,4.28,0.872,-0.126,3.68,4.78,3.02,4.72,1.58,3.98
AGAACGAGGGCAATGACTTGATAGCACGGGTGGC,3.17,2.49,0.669,-0.215,0.348,0.345,0.000958,0.436,-0.218,2.11
ATTTCTAGGTAAAAGTTCAGTGAATCCCGAGGAT,4.32,5.47,1.89,3.02,2.19,2.38,2.31,2.04,1.29,2.81
CCGACTGGGGCATAAGGTTACGATAAGCCAGCCC,2.87,3.37,-0.323,-1.04,1.02,0.614,-0.423,1.66,-0.594,1.77
CTCGAAAGGTCGGATGAGGTGAGTATACGGATAA,0.154,0.983,0.973,-0.0346,0.968,3.55,-0.0327,2.62,0.562,3.32
CAAACTAGGTCAACGGAAGGTCAAAGTCCGCATG,8.48,8.61,4.8,2.05,7.1,5.74,2.3,7.48,2.65,5.04
